Data from PubChem BioAssay (Tox21).
Inconclusive results are not listed. The source made the active and inactive calls. Calls follow the shape of the dose curve; as a rule, active = well fitted inhibition curve with a large enough effect in the repeat runs; inconclusive = weak or mixed curves; inactive = no such curve, though single readings can be large or run the other way.

Target: Cytochrome P450 1A2 (Homo sapiens) (UniProt P05177)
Test: Cytochrome P450 Family 1 Subfamily A Member 2 (CYP1A2) small molecule antagonists: luciferase reporter qHTS assay (AID 1671199); also: nearly all actives have a fitted effect of over 50% in size
Settings: P450-Glo CYP1A2 enzyme, luciferin luminescence, 1 h; series mostly up to 53 µM
Procedure, shortened: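 Human CYP1A2 activity measured with a P450-Glo proluciferin substrate; compounds in DMSO preincubated 10 min at room temperature with enzyme-substrate mix, then NADPH regeneration system added for 1 h. Luciferin detection reagent, 20 min, luminescence read.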
Potency is read from the fitted curve at half-maximal effect.

Cytochrome P450 1A2 (Homo sapiens), sequence (P05177 whole entry, looked up): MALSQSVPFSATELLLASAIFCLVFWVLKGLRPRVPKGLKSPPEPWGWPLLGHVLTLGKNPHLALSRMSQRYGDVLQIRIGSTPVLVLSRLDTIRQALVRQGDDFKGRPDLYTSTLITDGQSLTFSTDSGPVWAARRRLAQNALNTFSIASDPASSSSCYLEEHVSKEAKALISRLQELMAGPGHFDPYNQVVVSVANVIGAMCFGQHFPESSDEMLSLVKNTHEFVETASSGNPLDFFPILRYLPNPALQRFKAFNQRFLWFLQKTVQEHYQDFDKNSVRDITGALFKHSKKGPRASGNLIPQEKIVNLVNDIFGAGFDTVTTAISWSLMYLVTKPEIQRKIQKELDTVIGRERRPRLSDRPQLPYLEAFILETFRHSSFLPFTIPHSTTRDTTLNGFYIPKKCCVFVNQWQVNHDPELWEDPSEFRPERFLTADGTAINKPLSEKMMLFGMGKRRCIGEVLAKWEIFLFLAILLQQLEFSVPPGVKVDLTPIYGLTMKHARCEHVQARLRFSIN

SMILES	Potency
CCc1oc2ccccc2c1C(=O)c1cc(Br)c(O)c(Br)c1	inactive
C[C@H]1[C@H]2CC[C@H]3[C@@H]4CC=C5C[C@@H](N(C)C)CC[C@]5(C)[C@H]4CC[C@]23CN1C	inactive
Clc1ccc2cc3ccccc3cc2c1	1.59 µM (active)
CS(=O)(=O)CCNCc1ccc(-c2ccc3ncnc(Nc4ccc(OCc5cccc(F)c5)c(Cl)c4)c3c2)o1	inactive
CCCCN1CCCC[C@H]1C(=O)Nc1c(C)cccc1C	17.4 µM (active)
N=C1N=C(N)c2cc3ccccc3cc21	1.78 µM (active)
Cc1cc(N)c(S(=O)(=O)O)cc1Cl	inactive
CCC1=C[C@@H]2CN(C1)Cc1c([nH]c3ccccc13)[C@@](C(=O)OC)(c1cc3c(cc1OC)N(C)[C@H]1[C@@](O)(C(=O)OC)[C@H](OC(C)=O)[C@]4(CC)C=CCN5CC[C@]31[C@@H]54)C2	inactive
C[n+]1cc2c3c(ccc2c2ccc4cc5c(cc4c21)OCO5)OCO3	12 µM (active)
CCCCCOc1ccccc1/C(=C\SC)n1ccnc1	2.29 µM (active)
CCCCCCCCCCCC(=O)NCCCN(C)C	35.6 µM (active)
CCCC(=O)OC[C@@H](OC(=O)CCC)[C@@H](OC(=O)CCC)[C@H](Cn1c2nc(=O)[nH]c(=O)c-2nc2cc(C)c(C)cc21)OC(=O)CCC	inactive
Cc1cccc(CN2CCN(C(c3ccccc3)c3ccc(Cl)cc3)CC2)c1 (stereo not given)	inactive
CC[C@@]1(O)C(=O)OCc2c1cc1n(c2=O)Cc2c-1nc1ccccc1c2/C=N/OC(C)(C)C	inactive
Oc1cccc(-c2c3nc(c(-c4cccc(O)c4)c4ccc([nH]4)c(-c4cccc(O)c4)c4nc(c(-c5cccc(O)c5)c5ccc2[nH]5)CC4)C=C3)c1	inactive
NNC(=O)c1cccc(C(=O)NN)c1	10 µM (active)
Cn1cc(C(=O)[C@@H]2CCc3nc[nH]c3C2)c2ccccc21	17.4 µM (active)
C/C(=C(/OCCOc1ccc(Cl)cc1)c1ccc(Cl)cc1Cl)n1ccnc1	2.29 µM (active)
Cc1cc(O)c(Cl)c(C)c1Cl	17.8 µM (active)
O=C(NO)C1(NS(=O)(=O)c2ccc(Oc3ccc(F)cc3)cc2)CCOCC1	inactive
Clc1ccc(C(Cn2ccnc2)OCc2ccc(Sc3ccccc3)cc2)c(Cl)c1 (stereo not given)	15.5 µM (active)
CNCc1cc(F)ccc1Oc1ccc(Cl)c(Cl)c1	1 µM (active)
Nc1nc2ccccc2n1Cc1ccc(F)cc1	24.5 µM (active)
CSc1ccc2c(c1)C(N1CCN(C)CC1)Cc1ccccc1S2 (stereo not given)	inactive
CCOC(=O)/C=C(C)/C=C/C=C(C)/C=C/c1c(C)cc(OC)c(C)c1C	24.5 µM (active)
